Outcome data for 40 compounds are collected here from PubChem BioAssay (EPA / NIEHS).

The source made the active and inactive calls. Rule for the calls: active = hit-call score of the fitted dose curve at least 0.9, where 1 is the maximum; inactive = score below 0.9.

This experiment in a line: ATG_M_32_CIS: Attagene CIS-FACTORIAL HepG2 Assay for M32 Transcription Factor (Internal Marker) (AID 2282949).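 Note: background control marker of the multiplexed CIS panel rather than a real target.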 The conditions noted are these: HepG2 Attagene cis-factorial M32 reporter, mRNA; actives raise or lower the signal. The method, then:
ATG_CIS is a cell-based, multiplexed-readout assay that uses HepG2, a human liver cell line, with measurements taken at 24 hours after chemical dosing in a 24-well plate.ATG_M_32_CIS is one of 52 assay component(s) measured or calculated from the ATG_CIS assay. It is designed to make measurements of mRNA induction, a form of inducible reporter, as detected with fluorescence intensity signals by Reverse transcription polymerase chain reaction (RT-PCR) and Capillary electrophoresis technology.Data from the assay component ATG_M_32_CIS was analyzed into 1 assay endpoint. This assay endpoint, ATG_M_32_CIS, was analyzed with bidirectional fitting relative to DMSO as the negative control and baseline of activity. Using a type of inducible reporter, measures of mRNA for gain or loss-of-signal activity can be used to understand the background control at the transcription factor-level as they relate to the gene . Furthermore, this assay endpoint can be referred to as a secondary readout, because this assay has produced multiple assay endpoints where this one serves a background control function. To generalize the intended target to other relatable targets, this assay endpoint is annotated to the background measurement intended target family, where the subfamily is internal marker.
Human liver HepG2 cells are transiently transfected with multiple reporter transcription units (MRTUs) in 6-well plates using FuGene 6 reagent (Roche; 3 ml FuGene/1 mg DNA). The MRTU constructs are regulated by a cis-regulating element (promoter). […] A major difference between the CIS and TRANS system is that in CIS activities of endogenous TFs are measured, whereas the TRANS assay evaluates changes in activities of exogenous, chimeric NR-Gal4 proteins. […] At the end of 24 hour incubation, total RNA was isolated using TriZol reagent (Invitrogen). The isolated RNA is then reverse-transcribed using oligo(dT) primer and Mo-MLV reverse transcriptase (Invitrogen) with DNAse I (Ambion) treatment for 30 min. The one-tenth of the produced cDNA was amplified by PCR using Taq DNA polymerase (Invitrogen) and two reporter sequence-specific primers. The PCR products were fluorescently labeled by primer extension with 6-arboxyfluorescein (6-FAM) 5'-labeled reporter sequence-specific primer (2 min at 95 C, 20 s at 68 C and 10 min at 72 C) and these products were digested with 5U of HpaI (New England Biolabs) for 2h at 37 C. The fragments were purified using Qiaquick PCR columns (Qiagen), analyzed on an ABI 3130xL genetic analyzer (Applied Biosystems) with peak positions identified by using a set of X-rhodamine (ROX)-labeled MapMarker1000 molecular weight standards (BioVentures). The raw capillary electrophoresis data was processed using Attagraph software (Attagene).
Regarding `On1ccccc1=S`, the result was inactive.
On to `CCCCCCCCCCCCc1ccccc1`, for which the call was inactive.
For the compound `Cc1c(-c2cccnc2)c2ccccc2n1CCCCC(=O)O`, the result was inactive.
`Oc1ccc2c(c1)-c1ccccc1C2`: the compound was classed as inactive.
In the case of `O=c1n(CC2CO2)c(=O)n(CC2CO2)c(=O)n1CC1CO1` (stereo not given), the call was inactive.
On to `CC(C)CCCCCCOC(=O)c1ccc(C(=O)OCCCCCCC(C)C)c(C(=O)OCCCCCCC(C)C)c1`, for which the compound was classed as inactive.
Consider `CN(C)c1ccc(Cc2ccc(N(C)C)cc2)cc1`, for which the compound was called inactive.
Then `CC(C)c1cccc(C(C)C)c1N1C(=O)c2ccc(O)cc2C1=O`, with “inactive”; and `Cn1c(=O)c2c(ncn2C)n(C)c1=O`, with “inactive”; and `O=C(O)c1cc(N=Nc2ccc(S(=O)(=O)Nc3ccccn3)cc2)ccc1O`, with “inactive”.
Regarding `CCCN(C1CCN(C(=O)C2CCNCC2)CC1)[C@@H]1CCc2ccc(OC)cc2C1`, the outcome was inactive.
As to `CCCCCCCCCCCCCCCO`, the outcome was inactive.
As to `COC(=O)CC(=O)OC`, the result was inactive.
The value for `CNS(=O)(=O)c1cc(C(=O)N2CCC(CCN3C4CCC3CC(n3c(C)nc5ccccc53)C4)(c3cccc(F)c3)CC2)c(Cl)cc1F` (stereo not given) was “inactive”.
Turning to `Cc1ccc(S(=O)(=O)O)cc1C`, the outcome was inactive.
Consider `CC(C)CCO`, for which the outcome was inactive.
Then `O=c1[nH]c2ccc(S(=O)CCN3CCC(Cc4ccc(F)cc4)CC3)cc2o1` (stereo not given), with “inactive”.
Consider `CCCCCCc1ccc(O)cc1O`, for which the outcome was inactive.
`Nc1cccc(N)c1`: the compound was called inactive.
The value for `CCCC(=O)OCC` was “inactive”; that for `Clc1nc(Cl)c(Cl)c(Cl)c1Cl` was “inactive”; that for `COc1cccc(-c2ccc(/C=C\CN3CCCCCC3)cc2Cl)c1` was “inactive”.
For the compound `CC(C)=CCCC(C)CCO` (stereo not given), the compound was called inactive.
Then `O=C(O)c1cccc(Oc2ccccc2)c1`, with “inactive”; and `CCc1cc(SCc2sc(-c3ccc(C(F)(F)F)cc3)nc2CN2CCN(c3ccc(OC)cc3)CC2)ccc1OCC(=O)O`, with “inactive”; and `COc1ccc2sc(C(=O)Nc3nnn[nH]3)c(OC(C)C)c2c1`, with “inactive”.
`CC(C)CCCCCCCOC(=O)CCCCC(=O)OCCCCCCCC(C)C`: the compound was called inactive.
As for `Cc1ccc(C)c(O)c1`, the call was inactive.
For `COCCOCCOCCOC`, the compound was called inactive.
`O=C1CCC(N2C(=O)c3ccccc3C2=O)C(=O)N1` (stereo not given): the compound was called inactive.
Take `CCNc1ccccc1`: the compound was classed as inactive.
Then `C1=CCCC=CCCC=CCC1`, with “inactive”.
As for `CCOCCOCCOCCO`, the compound was called inactive.
As to `O=C1CCCCCN1`, the call was inactive.
On to `CC(C)=CCC/C(C)=C\CO`, for which the outcome was inactive.
For the compound `CC1=CC(=O)CC(C)(C)C1`, the call was inactive.
Regarding `CC(C)(O)c1coc(S(=O)(=O)NC(=O)Nc2c3c(cc4c2CCC4)CCC3)c1`, the call was inactive.
Take `O=P(OC(CCl)CCl)(OC(CCl)CCl)OC(CCl)CCl`: the result was inactive.
For `Cc1ccc(O)cc1`, the compound was classed as inactive.
Then `O=C(NS(=O)(=O)/C=C/c1ccccc1)c1ccc(F)cc1Cl`, with “inactive”.
